From PubChem BioAssay (NCI) come the findings set out here.

The panel holds about 83,000 compounds, 20% with a hit somewhere; the sample as a whole holds those more often.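 Interpretation: 100, growth as untreated; towards 0, rising growth inhibition; 0, no net growth; 0 to -100, cell death. Compounds scoring below 10 were considered active.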 Unmarked numbers belong to inactive results. Active and inactive are the calls of the source.

What all share (assay): NCI-60 one-dose screen, 48 h (100 = growth as untreated, 0 = no growth, -100 = all killed)
Holding throughout (conditions): 10 µM unless noted

In assay [1] the test system is SK-MEL-2 melanoma.
In assay [2] the test system is EKVX NSCLC.
Assay [3] deals with SN12C renal.
Assay [4] deals with UO-31 renal.
The subject of assay [5] is TK-10 renal.
Assay [6] deals with ACHN renal.
The subject of assay [7] is CAKI-1 renal.
Assay [8] relates to A498 renal.
Assay [9] relates to CCRF-CEM leukemia.
The subject of assay [10] is MOLT-4 leukemia.

As to `CC(=O)NNc1ccc2nnc(-c3ccccc3)n2n1`, the growth in [1] was 102%; in [2], 95.9%; in assay [3], 97.1%; in [4], 88.5%; in assay [5], 106%; in assay [6], 104%. Moreover, the figures for the growth in [7], in assay [8] and in assay [9] were 90.9%, 108% and 108%, respectively.

In the case of `COc1ccc(C(=O)/C=C/c2cc3c(cc2Br)OCO3)cc1S(N)(=O)=O`, the growth in assay [1] is 89.2%; in assay [2], 4.57% (active); in assay [3] it was -12.5% (active); in [4] it was -44.5% (active); in assay [5] it was 16.8%; in assay [6], -23% (active). Further, the growth in assay [7] was -20.2% (active); in assay [8], 88.7%; in [9], 5.43% (active).

Consider `CCN1CCN(Cc2ccc(C(=O)Nc3cccc(C#Cc4cccc5[nH]nc(N)c45)c3)cc2C(F)(F)F)CC1`, for which the growth in [1] was -80.7% (active); in assay [2], -93.1% (active); in assay [3], -76.1% (active); in assay [4], -94.2% (active); in assay [5], -94.2% (active); in assay [6], -98.2% (active). In addition, the growth in assay [7] is -91.7% (active); in assay [8], -84.6% (active); in [9] it was 3.6% (active).

For the compound `O=C1N/C(=N\c2nccs2)S/C1=C\C=C/c1ccccc1`, the growth in assay [1] is 37.7%; in assay [2] it was 27.5%; in assay [3] it was 39.2%; in assay [4], 25.5%; in [5], 34.5%; in assay [6], 23.5%. Besides, the growth in assay [7] is 35.1%; in assay [8], 57.2%.

With `Cc1cc(N=C2NC(=O)CS2)n[nH]1`, the growth is 98.7% in assay [1]; 72.7% in [2]; 101% in assay [3]; 79.3% in assay [4]; 108% in [5]; 102% in assay [6]. Besides, the growth in [7] is 95.9%; in assay [8], 124%.

Turning to `NS(=O)(=O)c1ccc(-n2cc(-c3cccc(NC(=O)c4ccc(Cl)c(C(F)(F)F)c4)c3)nn2)cc1`, the growth was 78.3% in assay [1]; 46.5% in assay [2]; 34.3% in assay [3]; 51% in [4]; 48.7% in assay [5]; 23.2% in assay [6]. The growth in assay [7] is 33.2%; in assay [8], 91.1%; in assay [9], 28.3%.

For the compound `N#Cc1c(NCc2ccccc2)n[nH]c1Nc1ccccc1`, the growth is 20.7% in assay [1]; 52.8% in assay [2]; 50.8% in [3]; 38.5% in assay [4]; 75.5% in [5]; 38.1% in [6]. The values for the growth in assay [7], in assay [8] and in [9] were 33.4%, 79% and 18.3%, respectively.

For the compound `Cc1c(C(=O)NNC(=O)c2ccc(Cl)cc2)nnn1-c1ccc(Br)cc1`, the growth is 107% in assay [1]; 99.4% in [2]; 102% in assay [3]; 75.9% in [4]; 95.4% in assay [5]; 102% in [6]. The growth in [7] is 87.9%; in [8], 139%; in assay [9], 90.3%; in [10], 85.4%.

On to `COc1ccc(-c2ccnc(SCc3cc4ccccc4[nH]c3=O)n2)cc1`, for which the growth in assay [1] is 67.2%; in [2] it was 69.8%; in assay [3] it was 49.1%; in assay [4], 68.4%; in assay [5] it was 85.2%; in assay [6], 74.4%. For the same compound, the growth in [7] was 55.1%; in assay [8] it was 93.2%; in assay [9] it was 48.1%; in assay [10], 11.1%.

In the case of `Cc1ccc(NC(=O)CN2CCN(c3ncnc4c3cnn4-c3ccccc3)CC2)cc1`, the growth was 87.8% in assay [1]; 81% in [2]; 74.6% in [3]; 63% in assay [4]; 152% in assay [5]; -32.7% (active) in assay [6]. The growth is 77.8% in assay [7], 104% in assay [8], 78.4% in [9] and 68.1% in assay [10].

Consider `Cn1cc(NC(=O)c2cc(NC(=O)c3ccc(/C=C/c4ccccc4)cc3)cn2C)cc1C(=O)NCCCN1CCOCC1`, for which the growth is 99.6% in [1]; 89.6% in assay [2]; 43.4% in assay [3]; 61.6% in [4]; 87.9% in [5]; 70.7% in assay [6]. In addition, the growth in assay [7] is 55.6%; in assay [8], 90.6%; in assay [9], -8.72% (active); in [10], -23.6% (active).

As to `N#Cc1c(-c2cccc3ccccc23)cc(-c2cccc(OCC(=O)O)c2)[nH]c1=O`, the growth is 115% in [1]; 93.5% in [2]; 96.8% in assay [3]; 71.3% in assay [4]; 104% in [5]; 100% in assay [6]. Besides, the growth in assay [7] was 74.2%; in assay [8] it was 99.3%; in assay [9], 96.8%; in [10] it was 85.7%.

Turning to `CN(C)CCOc1ccc(C(=O)C2[C@H](c3ccc(Cl)cc3)[C@@H](c3ccccc3)NC23C(=O)Nc2ccccc23)cc1` (stereo partly specified), the growth is 112% in [1]; 77.2% in assay [2]; 69.1% in assay [3]; 59% in [4]; 117% in [5]; 88.3% in assay [6]. Further, the growth in assay [7] is 58%; in assay [8] it was 112%; in assay [9] it was 86.3%; in [10], -32.8% (active).

On to `COCOc1cc2oc(C(=O)N[C@@H](Cc3ccccc3)C(O)C(=O)NCc3ccccc3)c(C)c(=O)c2cc1OCOC` (stereo partly specified), for which the growth in assay [1] is 79.7%; in assay [2] it was 107%; in assay [3] it was 51.9%; in [4], 87.1%; in assay [5], 63.2%; in assay [6], 66.9%. Also, the growth in assay [7] is 84.7%; in [8], -35.2% (active); in assay [9] it was 104%; in assay [10], 97.3%.

For the compound `CN(C)CCCNC(=O)c1cc(NC(=O)c2cc(NC(=O)c3ccc(/C=C/c4ccccc4)cc3)cn2C)cn1C`, the growth was 60.6% in assay [1]; 66.9% in assay [2]; 49.3% in [3]; 66.6% in [4]; 83.7% in [5]; 40.3% in assay [6]. In addition, the growth in assay [7] was 34.7%; in [8], 103%; in [9], 22.9%; in assay [10], -5.97% (active).

On to `Nc1nc(C(F)(F)F)cs1`, for which the growth is 108% in assay [1]; 94.5% in [2]; 111% in assay [3]; 93.8% in assay [4]; 98.1% in assay [5]; 113% in assay [6]. The growth in assay [7] was 96.7%; in [8], 114%; in assay [9] it was 109%; in [10], 112%.

For `O=C(O)c1cccc(-c2ccc(/C=N/NC(=O)c3[nH]c4ccc(Br)cc4c3-c3ccccc3)o2)c1`, the growth in [1] is 61.4%; in assay [2], 86.3%; in assay [3] it was 81.5%; in assay [4], 81%; in assay [5], 117%; in assay [6] it was 89.9%. Moreover, the growth was 96.4% in [7], 95.3% in assay [8], 9.68% (active) in assay [9] and 63.6% in assay [10].

For `COc1ccc(/C=C2\C(=N)N=C(SCc3nc4ccccc4[nH]3)NC2=O)cc1`, the growth in assay [1] is 114%; in assay [2] it was 109%; in assay [3] it was 103%; in assay [4], 77.8%; in assay [5] it was 149%; in assay [6], 109%. The growth in [7] was 92.8%; in assay [8], 119%; in assay [9] it was 94.9%; in assay [10] it was 104%.

Turning to `COc1ccc2oc3c4[nH]c5ccccc5c4c4c(c3c2c1)C(=O)N(C(=O)OC(C)(C)C)C4=O`, the growth was -46.8% (active) in assay [1]; -18.9% (active) in assay [2]; -19.3% (active) in [3]; -12.8% (active) in assay [4]; -11% (active) in assay [5]; -22.3% (active) in assay [6]. The growth in assay [7] is -15.3% (active); in [8] it was -10.9% (active); in assay [9] it was 6.52% (active); in [10], -28.4% (active).

Consider `CC(=O)Nc1ccc(C(=O)NC(=S)Nc2ccc(S(N)(=O)=O)cc2)cc1`, for which the growth in [1] is 97.1%; in assay [2], 90.1%; in [3], 91.7%; in [4], 80.7%; in assay [5], 89.1%; in [6] it was 102%. Besides, the growth in [7] was 87.9%; in [8], 104%; in assay [9], 100%; in assay [10] it was 111%.

`CCCCSc1nc(Nc2ccc(S(N)(=O)=O)cc2)c(C#N)c(-c2cc(OC)c(OC)c(OC)c2)n1`: the growth was 87.7% in assay [1]; 55.2% in [2]; 23.1% in assay [3]; 12.1% in assay [4]; 82.2% in assay [5]; 12.2% in assay [6]. Moreover, the growth is 34.9% in assay [7], 88.1% in assay [8], 22.1% in [9] and -29.9% (active) in assay [10].

Regarding `COc1cc(-c2nc3cc(Cl)c(Cl)cc3[nH]2)ccc1OCc1nnc(-c2cccs2)o1`, the growth in assay [1] is 65.7%; in [2], 91.3%; in assay [3], 33.7%; in [4], 62.5%; in [5], 125%; in assay [6] it was 36%. For the same compound, the growth in assay [7] was 67.7%; in assay [8] it was 121%; in assay [9], 91.8%; in [10], 62.8%.

As for `O=C(Cn1c(/C=C/c2ccccc2)nc2ccccc2c1=O)Nc1ccc(Cl)cc1`, the growth was 114% in assay [1]; 98.6% in assay [2]; 19.2% in assay [3]; -24.6% (active) in assay [4]; -12% (active) in assay [5]; -65.6% (active) in [6]. Also, the growth in assay [7] was 20.4%; in [8], -15.5% (active); in assay [9] it was 85.6%; in assay [10], 86.9%.

Take `COc1cc2c(c(OC)c1OC)C(=O)CC(c1cccc(NC(=O)c3cc(NC(=O)[C@H](CO)NC(=O)OC(C)(C)C)ccc3Cl)c1)O2` (stereo partly specified): the growth in assay [1] is 11.7%; in assay [2], 62.2%; in assay [3] it was 27.1%; in assay [4], 48.8%; in assay [5], 78.9%; in [6] it was 46.1%. Moreover, the growth in assay [7] is 31.2%; in assay [8], 91.5%; in assay [9] it was 21.8%; in assay [10] it was 12.5%.

`COc1ccc2[nH]cc(-c3nnc(N)nc3-c3cn(C)c4ncc(Br)cc34)c2c1`: the growth is 61.1% in [1]; 88.7% in [2]; 60.2% in [3]; 49.4% in assay [4]; 46.3% in [5]; 50.8% in [6]. Further, the growth in assay [7] was 43.9%; in assay [8], 45.5%; in [9] it was 66.8%; in assay [10] it was 56.6%.

As to `C=C1CC[C@@H]2[C@]3(C)COC(c4ccccc4)O[C@@H]3CC[C@@]2(C)[C@@H]1C/C=C1/C(=O)OCC1OC(C)=O` (stereo partly specified), the growth was -61.5% (active) in assay [1]; 21.8% in assay [2]; -96.9% (active) in assay [3]; -94.1% (active) in assay [4]; -21.2% (active) in assay [5]; -100% (active) in [6]. In addition, the growth in assay [7] is 20.6%; in assay [8], 129%; in [9], -29.3% (active); in assay [10] it was -28.7% (active).

In the case of `CCCCCCn1c(O)c(N=Nc2nc(-c3cc4ccccc4oc3=O)cs2)c2ccccc21`, the growth in [1] is 79.7%; in assay [2], 1.67% (active); in [3], 63.8%; in assay [4], 75.1%; in [5], 90.4%; in assay [6], 81.4%. Moreover, the growth is 58.9% in assay [7], 88% in [8], 5.68% (active) in assay [9] and 23.4% in [10].
